NIH3T3 tox – kills NIH 3T3 cells; NIH 3T3 viability, CellTiter-Glo ATP luminescence, 48-72 h; Potency, µM (titrated, usually from 96.7 µM), usual class: inhibitors; 94,000 compounds, 4.3% hits; AID 1345082; also: nearly all actives have a fitted effect of over 55% in size
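Viability of NIH 3T3 cells after 48 or 72 hr compound treatment at 37 °C was assessed by CellTiter-Glo, with luminescence imaged following a 10 min room-temperature step.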
SNCA expr inhib – reduces expression of the alpha-synuclein gene; HEK-293 SNCA-luciferase knock-in, luminescence, 24 h; Potency, µM (titrated, usually from 57.2 µM), actives largely listed as inhibitors; 140,000 compounds, 0.17% hits; AID 1671194; also: nearly all actives have a fitted effect of over 45% in size
IP6K1 inh – IP6K1 kinase inhibition | Q92551 | IP6K1 kinase, ADP-Glo luminescence, 2 h; active compounds read low | activity change, % (series mostly up to about 58 µM) | 140,000 compounds, 0.81% hits | AID 1645851; in the data active = activity change below about -25%
Target sequence (Q92551 whole entry, looked up): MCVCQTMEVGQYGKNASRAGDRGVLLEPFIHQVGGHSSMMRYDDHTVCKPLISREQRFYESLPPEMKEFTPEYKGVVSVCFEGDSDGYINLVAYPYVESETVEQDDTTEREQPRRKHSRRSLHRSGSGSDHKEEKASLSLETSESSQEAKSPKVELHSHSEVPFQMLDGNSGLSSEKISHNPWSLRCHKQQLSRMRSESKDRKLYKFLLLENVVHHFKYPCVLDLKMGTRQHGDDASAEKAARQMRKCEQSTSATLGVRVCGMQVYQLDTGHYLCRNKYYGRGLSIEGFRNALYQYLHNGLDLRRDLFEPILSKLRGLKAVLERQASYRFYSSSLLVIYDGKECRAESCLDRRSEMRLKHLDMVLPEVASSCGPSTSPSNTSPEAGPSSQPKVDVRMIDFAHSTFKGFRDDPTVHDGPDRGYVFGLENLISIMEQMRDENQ
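ADP-Glo luminescence measures ADP made by human IP6K1 during a 2 h RT reaction with ATP/IP6 (mix at 1.3 mM/130 uM); top library doses 57.5 and 19.1 uM final.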
HEK293 tox – HEK 293 cell cytotoxicity | HEK 293 viability, ATP luminescence (CellTiter-Glo), 48-72 h | AID 1345083 | 94,000 compounds, 6.6% hits | Potency, µM (doses to about 115 µM), hits mostly inhibitors; also: nearly all actives have a fitted effect of over 60% in size
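Read-out: CellTiter-Glo ATP luminescence. Cells: HEK 293, 250 cells/well. Exposure: 48 or 72 hr, 37 degree Celsius.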
Luciferase inh – Photinus pyralis luciferase inhibition. P08659. AID 1347043. Potency, µM (doses to about 115 µM), most hits filed as inhibitors. purified P. pyralis luciferase, luminescence, biochemical. 76,000 compounds, 2.5% hits; also: nearly all actives have a fitted effect of over 65% in size
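Luminescence read by CCD imaging after purified firefly luciferase (10nM final) was added to substrate buffer holding 10uM D-luciferin and 10uM ATP, pH 7.5, pre-dosed with compound.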
HEK293 viab – reduces viability of HEK-293 SNCA reporter cells; HEK-293-SNCA-luc viability, GF-AFC fluorescence, 24 h; Potency, µM (series often up to 57.1 µM), actives largely listed as cytotoxic; 150,000 compounds, 0.12% hits; AID 1671193; also: nearly all actives have a fitted effect of over 30% in size
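Cytotoxicity counterscreen: after 24 h compound treatment of genome-edited SNCA-luciferase HEK-293 cells, live-cell protease substrate GF-AFC read by fluorescence after 30 min; activity scaled between DMSO (0%) and medium-only (-100%), curves Hill-fitted.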
Numbers stand for hits; 0 = inactive; ? = inconclusive; - = no result given; ! = a repeat was not active; [ ] = another dose, or the depositor's remark. Sampled rows, rich in hits. Any-hit rate of the full collection: about 7.3%. Unless noted, calls follow the shape of the dose curve; as a rule, active = well fitted curve in the direction sought with a large enough effect; inconclusive = small, poorly fitted or top-dose-only effect, or another doubt; inactive = no such curve, though single readings can be large; an effect the other way counts as inactive or inconclusive.

SMILES	NIH3T3 tox	SNCA expr inhib	IP6K1 inh	HEK293 tox	Luciferase inh	HEK293 viab
CNC(=O)N1CCC(Cc2nncn2C(C)C)C1 (centres undefined)	0	0	0	0	0	0
COc1ccc(-n2nc(C3CCN(C(=O)C(C)(C)C)CC3)[nH]c2=O)cc1	?	?	0	0	0	0
CCC(C)Oc1ccc(CNC(=O)c2cn(CCN)nn2)cc1 (centres undefined)	?	0	0	31.6µM	0	0
Cn1c(CN2C[C@H](O)C[C@H]2c2nc(-c3ccc(OC(F)(F)F)cc3)no2)nc2ccccc21	0	0	0	?	39.8µM	0
CC(=O)N1CCC(C(=O)N2CCC3(CC2)NC(=O)N(c2ccc(F)cc2)N3)CC1	?	0	0	?	0	0
O=C(Nc1ccccc1)N1CCn2c(nn(-c3ccc(C(F)(F)F)cc3)c2=O)C1	?	0	0	45µM	0	0
O=C1[C@@H]2C[C@@H](CN2Cc2ccnc3ccccc23)Oc2ccccc2N1CC1CC1	?	0	0	?	0	0
Cc1cc(NC(=O)CN2C(=O)NC(c3ccc(Cl)cc3)C3=C2COC3=O)ccc1Br (centres undefined)	25µM	?	0	?	0	?
CC(=O)N1CCN(Cc2nnc(C(=O)N3CCC[C@@H]3c3cccc(F)c3)n2-c2ccccc2)CC1	?	0	0	0	0	0
CCc1ccccc1NC(=O)Cn1c(N2CCc3ccccc3C2)nc(C)cc1=O	18µM	?	0	?	0	?
CC(C)C[C@@H]1N[C@H](C(=O)NCCN2CCOCC2)Cc2cn(Cc3ccccn3)c3cccc1c23	?	0	0	?	0	?
CCN1CCN(C(=O)c2cc(-c3cccc(C(F)(F)F)c3)nc3c2cnn3C)CC1	31.6µM	0	0	?	-	0
Cc1noc2c(NCc3ccncc3)cc(-c3cccc(C(F)(F)F)c3)nc12	50.1µM	0	0	70.8µM	0	0
CN(Cc1cc(C[C@@H]2C[C@H](NCc3ncc[nH]3)C2(C)C)no1)c1ccccc1	100µM	0	0	63.1µM	?	0
COc1ccc(CNC(=O)C[C@@H]2CCNC[C@@H]2Cc2cc(COc3ccccc3)on2)cc1	25µM	0	0	?	0	0
O=C(Cc1ccc(Cl)cc1)Nc1cccc(-c2nnc3n2CCCC3)c1	?	?	0	50µM	0	0
C=C1/C(=C/C=C2\CCC[C@]3(C)[C@@H]([C@H](C)/C=C/[C@@H](C)C(C)C)CC[C@@H]23)C[C@@H](O)C[C@@H]1O	-	-	0	-	-	0
Cc1ccc(-c2cc(C(=O)NCc3c(C)cc(C)[nH]c3=O)c3c(c2)N(C(C)C)CCO3)cc1	?	?	0	?	0	0
COc1ccc(CCNC(=O)c2cc(-c3ccc(OC)cc3)nc3c2cnn3C)cc1	?	0	0	?	-	0
Cc1ccccc1CN1Cc2nc(-c3cccc(C(N)=O)c3)ccc2OCC1=O	?	0	0	71µM	0	0
COC(=O)N1CCn2c(nn(-c3ccc(C)cc3)c2=O)C1	0	0	0	0	?	0
O=C1NC(=NC2CCCC2)C2(CCN(CC3CCCCC3)CC2)N1c1cc(F)cc(F)c1	0	0	0	0	-	0
FC(F)(F)c1ccc(-c2noc(-c3ccccc3Br)n2)cc1	-	0	0	-	-	0
COc1ccc(-c2cn3cc(C(=O)N4CCCC4)nc3c(=O)n2CC2CC2)c(F)c1	32µM	?	0	32µM	0	0
COc1ccccc1CC(=O)N1CCCc2ncc(C(=O)Nc3cccc(F)c3)cc21	89µM	0	0	63µM	0	0
SMILES	NIH3T3 tox	SNCA expr inhib	IP6K1 inh	HEK293 tox	Luciferase inh	HEK293 viab
Cc1ccc(C)c(NC(=O)N2c3ccccc3CC2c2nc(C3CC3)no2)c1 (centres undefined)	?	0	0	0	0	0
O=C(Cc1ccccn1)N1CCCC(C(=O)N2CCC(N3CCCC3=O)CC2)C1 (centres undefined)	0	0	0	0	-	0
CN1CCN(c2cc(-c3ccccc3Cl)ncn2)CC1	-	0	-	-	-	0
COc1ccccc1-c1ccc(CN2CCCCC2C(=O)NCc2ccc(F)c(F)c2)cc1 (centres undefined)	?	-	0	?	-	-
COc1ccccc1C(=O)Nc1cc(C2CC2)nn1-c1ccccc1	22.4µM	0	0	?	-	0
Cc1ccccc1CN1Cc2nc(-c3ccc4c(c3)OCO4)ccc2OCC1=O	?	0	0	35µM	0	?
O=C(Cc1ccsc1)N1CCC(n2cc(-c3nc(-c4ccccc4)no3)nn2)C1 (centres undefined)	0	0	0	?	56.2µM	0
CCC1(O)CCC12CCN(C(=O)Cc1cccnc1)CC2 (centres undefined)	0	0	0	0	0	?
COc1ccc(C(=O)NC2CCN(c3cc(-c4cccs4)[nH]n3)CC2)cc1	?	0	0	?	17.8µM	0
O=C(NC1CCN(Cc2cccc(-c3ccc(F)cc3F)c2)CC1)c1cccc(Cl)c1	15.8µM	-	0	22.4µM!	-	-
Cc1ccc(C(=O)N2CCC3(CC2)CC(N(Cc2ccccc2)C2CC2)CCO3)cc1F (centres undefined)	?	0	0	45µM	0	0
COc1ncccc1-c1cn(C)c(=O)n2cc(CN3CC[S+](=O)([O-])CC3)nc12	?	0	0	0	0	0
CC(C)C(=O)N1CCC(CCOc2ccccc2F)C1 (centres undefined)	?	0	0	?	0	0
COc1ccc(-c2nnc(C[C@@H]3C[C@@H](C(C)C)[C@H](CN(C)CCc4ccccn4)C=C3C)o2)cc1	35.5µM	?	0	22.4µM	0	?
CC1=C[C@@H](CNC(=O)Nc2ccccc2)[C@H](C(C)C)C[C@H]1Cc1nnc(-c2ccncc2)o1	?	0	0	22.4µM	0	0
CNc1ncncc1-c1nc(-c2ccccc2)no1	?	0	0	?	?	0
COc1ccccc1-c1ccc(CN2CCCCC2C(=O)NCc2ccccc2F)cc1 (centres undefined)	?	-	0	39.8µM	-	-
COc1ccc(S(=O)(=O)N2CCc3c(C(=O)Nc4cccc(C)c4)cccc32)cc1	?	?	0	18µM	0	0
CC1CCCN(C(=O)c2cc(-c3ccc(C(F)(F)F)cc3)nc3c2cnn3C)C1 (centres undefined)	?	-	0	44.7µM	-	-
COc1ccccc1Nc1ccnc(N2CCC(NC(=O)c3ccc(F)cc3)CC2)n1	0	0	0	0	-	0
CCC1Oc2ccc(NC(=O)c3ccccc3F)cc2CN(Cc2ccccc2F)C1=O (centres undefined)	?	0	0	?	0	0
COc1cc(-c2nc(-c3c(C)noc3C)cc3[nH]c(C)cc23)ccn1	?	0	0	89.1µM	0	0
O=C(CN1CCN(c2cc(C3CC(O)C3)ncn2)CC1)N1CCCC1 (centres undefined)	0	0	0	0	0	0
CC1=C[C@@H](CN(C)CCC#N)[C@H](C(C)C)C[C@H]1Cc1nnc(-c2ccc(C)cc2)o1	?	?	0	50.1µM	0	?
